The results in this text go back to the supplement of paper PMC10933113.

Counter-ions that a name gives are not always drawn. ± gives the uncertainty stated by the source.

For the assay, the system named is THP-1. Description: CD54 surface expression induction over DMSO control (% over DMSO); higher = stronger dendritic cell activation. The conditions noted are these: exposure time: 24 h. The method, then:
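hCLAT-like CD54 and CD86 surface expression on THP1 cells after 24 h exposure at a single concentration (highest non-cytotoxic concentration, or 100-200 µM if not cytotoxic). Flow cytometry (iQue) was run on 5,000 live cells.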
Turning to `CS/C(C)=N\OC(=O)N(C)SN(C)C(=O)O/N=C(\C)SC` [Thiodicarb] (10 µM), the “CD54 surface expression induction” value was -6.62 ± 5.

`NCCc1ccc(O)cc1` [Tyramine] (100 µM): the “CD54 surface expression induction” value is -4.6 ± 1.1.

`Nc1cc(Cl)ccc1O` [2-Amino-4-chlorophenol] (200 µM): the “CD54 surface expression induction” value is 89.8 ± 6.4.

Turning to `c1ccc(Nc2ccc(Nc3ccccc3)cc2)cc1` [N,N'-Diphenyl-p-phenylenediamine] (200 µM), the “CD54 surface expression induction” value was -11.2 ± 11.

In the case of `CCC(C)(CC)c1cc(NC(=O)c2c(OC)cccc2OC)on1` [Isoxaben] (200 µM), the “CD54 surface expression induction” value was -4.09 ± 5.1.

As for `CC(C)OC(=S)S` [Proxan-sodium] (10 µM), the “CD54 surface expression induction” value is -6.19 ± 3.

Turning to `Cc1cc(C2CC2)nc(Nc2ccccc2)n1` [Cyprodinil] (200 µM), the “CD54 surface expression induction” value turned out to be 2.24 ± 3.2.

On to `O=C(O)c1ccccc1C(=O)Nc1cccc2ccccc12` [Naptalam*] (200 µM), for which the “CD54 surface expression induction” value is 183 ± 32.

Take `C=C1C[C@@H]2[C@H](CC[C@]3(C)C(=O)CC[C@@H]23)[C@@]2(C)C=CC(=O)C=C12` [Exemestane] (100 µM): the “CD54 surface expression induction” value was -0.45 ± 0.02.

Consider `Nc1ccc(Cl)cc1N` [4-Chloro-1,2-diaminobenzene*] (200 µM), for which the “CD54 surface expression induction” value was found to be 233 ± 36.

`Cl/C=C\C[N+]12CN3CN(CN(C3)C1)C2` [Chloroallyl methenamine chloride] (10 µM): the “CD54 surface expression induction” value was 3.14 ± 2.9.

Regarding `CC(C)(C)C(=O)CCl` [1-Chloro-3,3-dimethyl-butan-2-one] (200 µM), the “CD54 surface expression induction” value was -19.8 ± 13.

On to `Cc1ccc2c(c1N)C(=O)c1ccccc1C2=O` [1-Amino-2-methylanthraquinone] (100 µM), for which the “CD54 surface expression induction” value turned out to be 131 ± 21.

Regarding `Nc1ccc(Cl)cc1Cl` [2,4-Dichloroaniline] (200 µM), the “CD54 surface expression induction” value was -7.56 ± 1.5.

On to `CCCCNC(=O)OCC#CI` [Carbamic acid, butyl-, 3-iodo-2-propynyl ester] (10 µM), for which the “CD54 surface expression induction” value was -5.33 ± 4.1.

For `O=[N+]([O-])c1ccc(Oc2ccc(C(F)(F)F)cc2[N+](=O)[O-])cc1` [Fluorodifen] (10 µM), the “CD54 surface expression induction” value is -6.85 ± 4.5.

For `O=[N+]([O-])c1cc([N+](=O)[O-])c2ccccc2c1` [1,3-Dinitronaphthalene] (200 µM), the “CD54 surface expression induction” value came to 3.83 ± 2.5.

As for `COc1ccc2[nH]cc(CCN(C(C)C)C(C)C)c2c1` [5-Methoxy-N,N-diisopropyltryptamine hydrochloride] (224.7 µM), the “CD54 surface expression induction” value was -7.18 ± 11.

As for `CC(C)CC(C)Nc1ccc(Nc2ccccc2)cc1` (stereo not given) [N-(1,3-Dimethylbutyl)-N'-phenyl-p-phenylenediamine] (10 µM), the “CD54 surface expression induction” value was 6.74 ± 24.

In the case of `S=C=NCc1ccccc1` (10 µM), the “CD54 surface expression induction” value was found to be 10.5 ± 7.8.

Consider `O=[N+]([O-])c1cc(C(F)(F)F)c(Cl)c([N+](=O)[O-])c1Cl` [2,4-Dichloro-1,3-dinitro-5-(trifluoromethyl)benzene] (10 µM), for which the “CD54 surface expression induction” value came to 4.56 ± 5.6.

For `Nc1ccc([N+](=O)[O-])cc1N` [4-Nitro-1,2-phenylenediamine] (100 µM), the “CD54 surface expression induction” value was 7.46 ± 2.

`CN(C)S(=O)(=O)N(SC(F)(Cl)Cl)c1ccccc1` [Dichlofluanid] (10 µM): the “CD54 surface expression induction” value amounted to 35.6 ± 3.1.

As to `Fc1ccc(Oc2ccnc3cc(Cl)cc(Cl)c23)cc1` [Quinoxyfen] (200 µM), the “CD54 surface expression induction” value is -12.7 ± 1.

As for `CCCOC/C(=N\c1ccc(Cl)cc1C(F)(F)F)n1ccnc1` [Triflumizole] (10 µM), the “CD54 surface expression induction” value is -3.38 ± 6.6.

As to `C[C@@H]1O[C@@H](O[C@H]2C[C@@H](O)[C@]3(CO)[C@H]4[C@H](O)C[C@]5(C)[C@@H](C6=CC(=O)OC6)CC[C@]5(O)[C@@H]4CC[C@]3(O)C2)[C@H](O)[C@H](O)[C@H]1O` [Ouabain] (10 µM), the “CD54 surface expression induction” value turned out to be 21.9 ± 10.

`CCS(=O)(=O)CCSP(=O)(OC)OC` [Demeton-S-methylsulphon] (10 µM): the “CD54 surface expression induction” value was -8.94 ± 5.5.

`NNC(N)=S` [Thiosemicarbazide] (10 µM): the “CD54 surface expression induction” value was -1.62 ± 1.6.

Take `Cc1ccc(N=C=O)cc1N=C=O` [Toluene-2,4-diisocyanate] (100 µM): the “CD54 surface expression induction” value is -17 ± 4.1.

As for `CCC(C)(NC(=O)c1cc(Cl)c(C)c(Cl)c1)C(=O)CCl` (stereo not given) [Zoxamide] (10 µM), the “CD54 surface expression induction” value was 10.1 ± 25.

As to `O=C1C(Cl)=C(Cl)C(=O)C(Cl)=C1Cl` [Chloranil] (100 µM), the “CD54 surface expression induction” value came out at 17.4 ± 13.

As for `CCOCN(C(=O)CCl)c1c(C)cccc1CC` [Acetochlor] (10 µM), the “CD54 surface expression induction” value was 104 ± 21.

In the case of `CC(COc1ccc(Oc2ccccc2)cc1)Oc1ccccn1` (stereo not given) [Pyriproxyfen] (200 µM), the “CD54 surface expression induction” value is -4.39 ± 4.3.

Take `CC(C)=CC1C(C(=O)OCc2coc(Cc3ccccc3)c2)C1(C)C` (stereo not given) [Resmethrin] (200 µM): the “CD54 surface expression induction” value was 19.8 ± 10.

Turning to `ClC1=C(Cl)C2(Cl)C3C(Cl)C(Cl)CC3C1(Cl)C2(Cl)Cl` (stereo not given) [Chlordane] (200 µM), the “CD54 surface expression induction” value worked out at 27.9 ± 0.29.

As for `CCOC(=O)CC(SP(=S)(OC)OC)C(=O)OCC` (stereo not given) [Malathion] (100 µM), the “CD54 surface expression induction” value was 3.59 ± 5.1.

Consider `CC(C)Nc1ccc(Nc2ccccc2)cc1` [N-Isopropyl-N'-phenyl-p-phenylenediamine] (10 µM), for which the “CD54 surface expression induction” value stood at 46.7 ± 2.8.

As to `O=C1OC(CCN2CCCCC2)OC1(c1ccccc1)c1ccccc1` (stereo not given) [Pipoxolan hydrochloride] (100 µM), the “CD54 surface expression induction” value was determined as 78.1 ± 22.

`OCc1ccco1` [Furfuryl alcohol] (201 µM): the “CD54 surface expression induction” value is 0.62 ± 1.6.

As to `N#C/C=C/C#N` [Fumaronitrile] (10 µM), the “CD54 surface expression induction” value is -10.2 ± 27.
